Assay results: PubChem BioAssay AID1376 (SRMLSC, 2008)
Out of some 220,000 compounds screened, about 530 (0.24%) were called active. No stated cut-off is given here; in the data, active means inhibition above about 13%; inconclusive means no clear call, values can overlap the other calls; inactive means below that. What follows is part of a selection rich in actives, with near analogues and random picks from the rest. Entries with a potency or affinity are not part of this list.

Target: Bifunctional protein GlmU (Mycobacterium tuberculosis (strain ATCC 25618 / H37Rv)) (UniProt P9WMN3)
Sequence (P9WMN3 whole entry, looked up): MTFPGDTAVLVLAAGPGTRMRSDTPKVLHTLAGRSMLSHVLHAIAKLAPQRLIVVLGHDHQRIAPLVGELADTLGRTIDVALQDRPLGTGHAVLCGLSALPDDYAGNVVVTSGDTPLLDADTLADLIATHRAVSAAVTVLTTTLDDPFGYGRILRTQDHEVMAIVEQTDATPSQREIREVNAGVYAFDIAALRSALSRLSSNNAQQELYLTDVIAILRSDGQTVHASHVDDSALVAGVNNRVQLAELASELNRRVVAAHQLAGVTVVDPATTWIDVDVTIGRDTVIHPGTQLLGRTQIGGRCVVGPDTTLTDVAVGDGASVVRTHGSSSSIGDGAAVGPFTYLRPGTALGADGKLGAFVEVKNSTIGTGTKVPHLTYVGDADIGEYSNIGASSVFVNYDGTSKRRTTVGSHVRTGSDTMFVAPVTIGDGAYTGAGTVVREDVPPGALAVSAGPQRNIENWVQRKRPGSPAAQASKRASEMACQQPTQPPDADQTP
Assay: inhibition of mycobacterial GlmU enzyme – biochemical, glucosamine-1-phosphate acetyltransferase (AID 1376);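 further: 0% = complete reaction with vehicle and 100% = reaction without substrate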
Details: M. tuberculosis GlmU acetyltransferase enzyme assay; active compounds read high;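 tested at 30 µM in the primary screen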

| SMILES | inhibition |
| --- | --- |
| CC(OC(=O)c1cccs1)C(=O)NCc1cccs1 (stereo not drawn) | -4.58% (inactive) |
| COc1cccc(N2[C@@H](CC(=O)O)c3cc(C(F)(F)F)ccc3S2(=O)=O)c1 | 7.93% (inactive) |
| O=C(CSc1nc2ccccc2n1CCc1ccccc1)N1CCOCC1 | -3.44% (inactive) |
| COc1ccccc1C1C(C(=O)NCc2ccccc2)=C(C)Nc2ncnn21 (stereo not drawn) | -0.29% (inactive) |
| COc1cccc(NC(=O)C(Sc2nnc(Nc3ccccc3C)s2)c2ccccc2)c1 (stereo not drawn) | -3.98% (inactive) |
| CCN(CC)C(=O)CSc1nc2ccccc2c(=O)n1CC1CCCCC1 | 13.3% (active) |
| CCN1CCN(c2cc(C)c3cc(NC(=O)c4ccccc4F)ccc3n2)CC1 | -4.15% (inactive) |
| CC(C)C1Nc2ccc(C(=O)O)cc2C2C=CCC21 (stereo not drawn) | 5.77% (inactive) |
| Cc1cc(Cc2ccc(N)c(C)c2)ccc1N | -3.87% (inactive) |
| CCOC(=O)C1=C(N)N(c2ccccc2)C(=O)C1 | 1.91% (inactive) |
| CCNC(=O)Oc1ccc[nH]c1=O | 6.02% (inactive) |
| Cc1nc2cccc(C(=O)NC3CCCCC3)c2o1 | 14.4% (active) |
| Cc1cc(C)c2c(=O)n(CC(=O)Nc3ccc(Br)c(C)c3)sc2n1 | -1.95% (inactive) |
| COC(=O)c1cc(C#N)c(Oc2ccccc2)nc1C | 0.33% (inactive) |
| Cn1c(Cc2ccc3c(c2)OCO3)nnc1SCC(=O)N1CCc2ccccc2C1 | 1.71% (inactive) |
| CCC(=O)NC1=C(Cl)C(=O)C(NC(=O)CC)=C(Cl)C1=O | 15.5% (active) |
| O=C(NCc1ccccc1)c1c(O)c2cccc3c2n(c1=O)CCC3 | -6.36% (inactive) |
| CCn1c(C)nc2cc(C(=O)N/N=C/c3ccc(O)c(O)c3O)ccc21 | 12.9% (active) |
| Cc1ccc(OCC(=O)N/N=C\c2ccc(C)o2)c(C)c1 | 1.64% (inactive) |
| COc1cc(OC)c(-c2c3cc(O)c(=O)cc-3oc3cc(O)c(O)cc23)cc1OC | 8.01% (inactive) |
| COc1cc(/C=N/N2C(=O)CSC2=S)ccc1O | -0.65% (inactive) |
| CCCCNC(=O)CNC(=S)N(CCCN1CCOCC1)Cc1cccs1 | 3.25% (inactive) |
| COc1ccc(OC)c(NC(=O)COC(=O)c2ccc(S(=O)(=O)N3CCOCC3)cc2)c1 | 14.5% (active) |
| Cc1cccc(-c2c3c(=O)n(C)c(=O)n(C)c3c3cccnn23)c1 | -0.55% (inactive) |

| SMILES | inhibition |
| --- | --- |
| COc1ccccc1NC(=O)c1cccc(S(=O)(=O)N2CCOCC2)c1 | 0.03% (inactive) |
| CCOC(=O)C1(C)C=C(Nc2ccc(C)cc2)C(=O)N1c1ccc(C)cc1 (stereo not drawn) | -2.18% (inactive) |
| O=C(CNC(=O)c1ccc2c(c1)OCCO2)N/N=C/c1ccco1 | -1.55% (inactive) |
| O=C(O)CCCCCCCC(=O)O | -3.59% (inactive) |
| FC(F)(F)c1cnc(NNC(=S)Nc2cccnc2)c(Cl)c1 | 2.72% (inactive) |
| CCOc1ccc(Br)cc1S(=O)(=O)N1CCCC1 | -3.03% (inactive) |
| Cc1ccc(NC(=O)CC2=NC(=O)C(CC(=O)Nc3ccccc3C)S2)cc1 (stereo not drawn) | 0.67% (inactive) |
| Cc1ccc(S(=O)(=O)NC2OC(=O)C(Cl)=C2Cl)cc1 (stereo not drawn) | 13.1% (active) |
| O=C1Nc2ccccc2/C1=N\N=C\c1ccc(O)c(O)c1 | 15% (active) |
| Cc1ccc(NC(=O)CC2COc3ccccc3O2)cc1 (stereo not drawn) | -0.6% (inactive) |
| COc1ccc(Cl)cc1N(C(C)C(=O)NC1CCCC1)S(C)(=O)=O (stereo not drawn) | -1.06% (inactive) |
| Cc1cc(N2CCOCC2)ccc1/C=C1/SC(=O)NC1=O | -0.05% (inactive) |
| COc1ccc(CCC(=O)Nc2cc(Cl)ccc2N2CCN(C)CC2)cc1 | -2.71% (inactive) |
| O=C(Nc1ncc(Cc2cccc(C(F)(F)F)c2)s1)c1ccc(-c2cccc([N+](=O)[O-])c2)o1 | -6.86% (inactive) |
| O=C1NC(=S)S/C1=C\c1coc2ccccc2c1=O | 5.72% (inactive) |
| COc1ccc(NC(=O)c2ccccc2-c2ccccc2)c(C)c1 | -1.21% (inactive) |
| Oc1ccccc1/C=N/NC1=NCCCCC1 | -2.12% (inactive) |
| CC1(C(=O)OCC(=O)Nc2ccc(C(N)=O)cc2)CC1(Cl)Cl (stereo not drawn) | -0.58% (inactive) |
| N#Cc1c(N2CCCC2)nc(N)c2c(N)nc(N3CCCC3)cc12 | -6.67% (inactive) |
| CCC(C)(C(=O)NC1CCCC1)N(C)C(=O)c1ccccn1 (stereo not drawn) | -5.14% (inactive) |
| CC(C)(C)C1CCC(=NNC(=O)c2cc3c(s2)CCCC3)CC1 (stereo not drawn) | -4.64% (inactive) |
| O=C(NCCCn1ccnc1)C1CC(c2ccccc2Cl)=NO1 (stereo not drawn) | -2.77% (inactive) |
| OCCN1CCN(c2ncnc3sc(-c4ccccc4)cc23)CC1 | 0.73% (inactive) |
| O=[N+]([O-])c1cccnc1N1CCOCC1 | 1.56% (inactive) |

| SMILES | inhibition |
| --- | --- |
| CNc1ccc(Br)cc(C(=O)/C=C/c2cccc(OC)c2OC)c1=O | 0.88% (inactive) |
| C=CCOC(=O)C1=C(C)N(C)C(=O)NC1c1cc2c(cc1Br)OCO2 (stereo not drawn) | 0% (inactive) |
| OC(COc1ccc(Br)cc1)CN1CCOCC1 (stereo not drawn) | -1.6% (inactive) |
| CCc1nnc(NC(=O)CSc2nc(-c3ccccc3)nc3ccccc23)s1 | -1.88% (inactive) |
| N#Cc1cccc(N=c2ssnc2Cl)c1 | -3.05% (inactive) |
| Cc1cc(C)c2c(=O)n(CC(=O)Nc3cccc(Cl)c3C)sc2n1 | 3.9% (inactive) |
| COCCNC(=O)[C@H]1C[C@@H]1[C@H](NP(=O)(c1ccccc1)c1ccccc1)c1ccccc1 | 0.38% (inactive) |
| O=C1S/C(=C\C=C\c2ccco2)C(=O)N1c1ccccc1 | 6.89% (inactive) |
| O=C(Nc1ccccc1)c1ccc2nsnc2c1 | 19.3% (active) |
| CC(OC(=O)c1ccco1)C(=O)NC1CCCCC1 (stereo not drawn) | -0.47% (inactive) |
| O=S(=O)(c1ccc(OCC(O)CN2CCN(c3ccc(F)cc3)CC2)cc1)N1CCOCC1 (stereo not drawn) | 3.7% (inactive) |
| CS(=O)(=O)N1CCC(C(=O)N2CCN(Cc3ccccc3)CC2)CC1 | 0.44% (inactive) |
| Cc1cc(N2CCC(C(=O)NC3CCCCC3)CC2)nc(-c2ccccc2)n1 | 13.9% (active) |
| COc1ccc(N(CC(=O)NN=C2CCCCCCC2)S(=O)(=O)c2ccccc2)cc1Cl | 0.05% (inactive) |
| C=CCOc1c(CNc2cccc(C(=O)O)c2)cccc1OCC | 17.6% (active) |
| Cc1ccc(NC(=O)CN2C(=O)NC3(CCc4ccccc43)C2=O)cc1Cl (stereo not drawn) | 2.43% (inactive) |
| O=C1NC(=O)N(c2ccccc2)C(=O)/C1=C/c1ccoc1 | -0.64% (inactive) |
| COc1ccccc1C(=O)O/N=C(\N)c1ccccn1 | 6.05% (inactive) |
| CCC(C)C1=CC(=Nc2c(C)n(C)n(-c3ccccc3)c2=O)C=C(C(C)CC)C1=O (stereo not drawn) | -5.03% (inactive) |
| Cc1cc(C)n2nc(SCCC(=O)NCCc3ccccc3)nc2n1 | -3.62% (inactive) |
| Cc1c(N=C2C=C(Br)C(=O)C(Br)=C2)c(=O)n(-c2ccccc2)n1C | 14.5% (active) |
| O=C(CSc1nc2ccccc2[nH]1)Nc1ccccc1N1CCOCC1 | 2.16% (inactive) |
| O=[N+]([O-])c1cccnc1Oc1cccnc1 | 6.22% (inactive) |
| Cn1cnc([N+](=O)[O-])c1S(=O)(=O)c1cccc(Cl)c1 | 14.8% (active) |

| SMILES | inhibition |
| --- | --- |
| CC(=O)Nc1ccc(/C=C(\C#N)C(=O)NC2CCCCC2C)cc1 (stereo not drawn) | 3.98% (inactive) |
| O=C(Nc1ccc(Cl)cc1)Nc1ccccc1C(=O)O | -1.73% (inactive) |
| CCCc1ccc(C(=O)NNC(=O)c2ccc(Cl)cc2)cc1 | 17.1% (active) |
| COc1cc(-c2cn[nH]c2N)cc(OC)c1OC | 6.07% (inactive) |
| CCCNC(=O)c1nnsc1Sc1ccc(Cl)cc1 | 1.02% (inactive) |
| Cc1c(Cl)c([N+](=O)[O-])nn1CCCC(=O)Nc1c(Cl)cccc1Cl | 13.8% (active) |
| CN(C)c1nc(N/N=C\c2ccc(Cl)c([N+](=O)[O-])c2)nc(Nc2ccc(F)cc2)n1 | 3.5% (inactive) |
| CN(C(=O)COC(=O)c1n[nH]c2ccccc12)c1ccccc1 | -0.77% (inactive) |
| CC(=O)N1CCC(Nc2ccc(C)cc2)CC1 | 14% (active) |
| O=Cc1ccc(-c2cccc(C(=O)O)c2)o1 | 3.12% (inactive) |
| C#CCOc1ccc2c(C)cc(=O)oc2c1 | 13.2% (active) |
| O=C1NC(CCc2ccccc2)C(=O)N1Cc1ccccc1Cl (stereo not drawn) | -2.29% (inactive) |
| O=C(OC1Cn2c(=O)ccc(=O)n2C1)c1ccc([N+](=O)[O-])cc1 | 1.59% (inactive) |
| Cc1ccc(Sc2cc(NCCCO)c([N+](=O)[O-])c3nonc23)cc1 | -0.69% (inactive) |
| CNc1ccc(Br)cc(C(=O)/C=C/c2ccc(Cl)cc2Cl)c1=O | 10.2% (inactive) |
| CCOc1ncccc1C(=O)N1CCN(C(c2ccccc2)c2ccccc2)CC1 | 7.04% (inactive) |
| CN1CCc2nc(SCc3ccccc3Br)c(C#N)cc2C1 | -4.18% (inactive) |
| Cc1cccc(/C(N)=N/OC(=O)CCc2ccccc2)c1 | 3.83% (inactive) |
| CCCCn1c(CNC(=O)C23CC4CC(CC(C4)C2)C3)nnc1SC(C)CC (stereo not drawn) | -3.15% (inactive) |
| COc1ccc(NS(=O)(=O)c2cccc(C(=O)NNC(=O)NCCCl)c2)cc1 | -0.61% (inactive) |
| CC(C)Cn1c(-c2csc(C(C)C)c2)n[nH]c1=S | -2.74% (inactive) |
